An excerpt weighted towards active compounds, which were near 1% of everything screened.
cytoskel mod – modifiers of F-actin cytoskeleton organization, primary screen, imaging, HUVEC, phalloidin staining, high-content imaging | HUVEC TNFa F-actin phalloidin imaging | inhibition, % at 2 µM | 91,000 tested, 0.18% active;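 active = inhibition above the batch mean plus 3 SD and confirmed as a hit by visual image inspection, cut at about 30% in these data, passing the limit was not always enough; inconclusive = above the inhibition threshold but rejected on visual inspection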
HUVEC tox TNFa – cytotoxicity in TNFa-stimulated HUVEC, primary screen, cytotoxicity control for VCAM1 expression modulator project, imaging, Hoechst nuclei count. HUVEC TNFalpha-stimulated, Hoechst cell count. cell count reduction, % at 2 µM. 93,000 tested, 0.17% active. AID 848, 2007;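 active = cell count reduction exceeding the screen mean by over 5 SD, scaled to untreated wells per plate, cut at about 78% in these data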;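 also: cells counted after 24 h of TNF alpha exposure following the 1 h pretreatment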
E-sel TNF inh – E-selectin induction blockers in HUVEC – imaging, immunofluorescence, high content, primary screen; HUVEC TNFa-induced E-selectin immunofluorescence; inhibition, % at 2 µM; AID 1246, 2008; 120,000 tested, 0.71% active;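 active = inhibition above the batch mean plus 3 SD, and confirmed as a hit on visual image review, cut at about 43% in these data; inconclusive = passes the inhibition cutoff but fails visual image review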
VCAM1 TNFa inh – inhibitors of TNFa-induced VCAM1 expression, primary screen, imaging, HUVEC, TNFa stimulus, immunofluorescence. 95,000 tested, 0.48% active. AID 802, 2007. inhibition, % at 2 µM. HUVEC TNFa-induced VCAM-1 immunofluorescence, high-content imaging;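 active = inhibition above the batch mean plus 3 SD, with images confirmed as a hit by eye, cut at about 37% in these data; inconclusive = inhibition above that limit but hit not confirmed in images; inactive = inhibition not above that limit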
Numbers stand for hits; . = inactive; ? = inconclusive; / = no result given.

SMILES	cytoskel mod	HUVEC tox TNFa	E-sel TNF inh	VCAM1 TNFa inh
N#Cc1cc([N+](=O)[O-])cnc1NCC(O)CO (centres undefined)	.	.	.	.
CCOc1ccc(C2=Nn3c(nnc3-c3ccccc3OC)SC2)cc1	.	.	.	99
Cc1cc(C)n(-c2nc3ccccc3nc2N2CCC(C)CC2)n1	.	.	.	.
Cc1cc(C)c(NC(=S)N(CCc2ccncc2)C(C)C)c(C)c1	/	/	.	/
CCc1ccc(-c2nc(CS(=O)CC(=O)NCc3cccnc3)c(C)o2)cc1 (centres undefined)	/	/	.	/
CCN(CC)S(=O)(=O)c1ccc(-c2nnc(SCC(=O)Nc3ccc(OC)c(OC)c3)o2)cc1	.	.	.	.
CCn1c(=O)cc(SCC(=O)N2CCN(C3CCCCC3)CC2)c2ccccc21	.	.	67	.
CCC(C)(C)n1nnnc1C(c1ccc(OC)c(OC)c1)N1CCN(c2cccc(OC)c2)CC1 (centres undefined)	.	.	.	.
COc1ccc(Cn2nnnc2C(c2cccs2)N2CCCCCC2)cc1 (centres undefined)	.	.	.	.
CCOC(=O)C1C(=O)CC(C)(O)C(C(=O)OCC)C1c1ccccc1 (centres undefined)	.	.	59	.
COc1ccc(NC(=O)C2CCC(CNS(=O)(=O)c3cccs3)CC2)cc1 (centres undefined)	/	/	.	/
CCSc1ccc(C(=O)Nc2ccc(Br)cn2)cc1[N+](=O)[O-]	/	/	.	/
CC(=O)c1cccc(NC(=S)NC(=O)c2ccc(C)cc2Cl)c1	/	/	.	/
Cc1cccc(OCC(=O)Nc2ccc(N3CCN(C(=O)c4ccco4)CC3)cc2)c1	.	.	.	.
C=CCNC(=O)/C=C/c1cccs1	/	/	94	/
COc1ccc2nc(SCc3nc(N)nc(Nc4ccccc4)n3)[nH]c2c1	.	.	95	.
Cc1ccc2cccc(Oc3ncnc4scc(-c5ccc(Cl)cc5)c34)c2n1	/	/	.	/
CCn1c(-c2ccccc2)ccc(C#N)c1=O	.	.	.	.
C=CCN(CC=C)C(=O)Nc1cc(Cl)ccc1OC	.	.	53	.
COCCCNC(=O)CN1C(=O)c2ccccc2C1=O	.	.	66	.
N#CC(C#N)=C1C=CC=CN1/C(=C\c1ccccc1Cl)C(=O)c1ccccc1	/	/	69	/
COc1ccc(C(=O)NCCNC(C)=O)cc1S(=O)(=O)NCc1ccc(Cl)cc1	.	.	57	.
Cc1ccc(C2/C(=C(\O)c3cnn(-c4ccccc4)c3C)C(=O)C(=O)N2CCN(C)C)o1 (centres undefined)	.	91	.	.
O=C1c2ccccc2C(Nc2ccc(S(=O)(=O)N3CCCCCC3)cc2)N1Cc1ccco1 (centres undefined)	.	.	66	.
COCCCNC(=O)CN(Cc1ccc(Cl)cc1)S(C)(=O)=O	.	97	.	/
SMILES	cytoskel mod	HUVEC tox TNFa	E-sel TNF inh	VCAM1 TNFa inh
Cc1noc(C)c1S(=O)(=O)Nc1ccc(C(=O)NC2CCCCC2C)cc1 (centres undefined)	.	.	75	.
CCCCCOc1ccc(Br)cc1/C(C)=N/NC1=NCCN1	49	.	.	.
CC1=C([N+](=O)[O-])C(c2ccccc2)C2=C(N1)c1ccccc1C2=O (centres undefined)	.	.	.	44
COc1ccccc1N1CCN(S(=O)(=O)c2cc(C)sc2C)CC1	.	.	.	.
CCOc1ccc(C2/C(=C(\O)c3c(C)[nH]c(C(=O)OC)c3C)C(=O)C(=O)N2CCN(C)C)cc1 (centres undefined)	.	.	/	92
Cc1nn(CC(=O)NCc2cccc3ccccc23)c(=O)c2ccccc12	.	.	.	.
CCn1cc(C(=O)O)c(=O)c2cc(F)c(N3CCN(C(=S)NC(=O)c4ccc(Br)cc4)CC3)cc21	/	/	74	/
Cc1cc(N2CC(C(=O)O)CC2=O)ccc1Br (centres undefined)	.	92	.	.
CCn1cc(C(=O)O)c(=O)c2cc(F)c(N3CCN(C(=O)Nc4ccccc4)CC3)cc21	/	/	.	/
Cc1ccc(C#CC[N+](C)(C)CC#Cc2ccccc2)cc1	/	/	.	/
CCOC(=O)C1CCCN(S(=O)(=O)c2cn(C)c(=O)n(C)c2=O)C1 (centres undefined)	.	79	/	.
O=C(CO/N=C/c1ccccc1OC(F)F)NCc1cccs1	/	/	90	/
Nc1nonc1C(=O)N/N=C/c1cc(Br)ccc1O	/	/	.	/
COCC(C)NC(=O)C(C)Oc1ccccc1 (centres undefined)	/	/	.	/
O=C(CN1C(=O)c2ccccc2C1=O)N1CCN(c2nnc(-c3ccccc3)c3ccccc23)CC1	.	.	.	.
COCCn1c(SCC(=O)c2ccc3c(c2)OCCO3)nnc1C(C)C	.	.	.	.
Nc1cccc(-n2nncc2-c2ccc(Cl)cc2)c1	.	.	65	.
COc1cc(NC(=O)c2ccc(COCC(F)(F)F)o2)cc(OC)c1OC	.	.	.	50
O=C(c1ccc(Br)cc1)c1cc([N+](=O)[O-])ccc1N1CCCCC1	.	.	.	92
COc1ccc(-c2cc(-c3nnc(COC(=O)c4ccncc4)o3)c3ccccc3n2)cc1OC	/	/	.	/
Cc1cc(C)nc(N2CCCC(C(=O)NCC(c3ccccc3)c3ccccc3)C2)n1 (centres undefined)	.	.	.	.
COc1cc(C2C(C#N)=C(C)NC3=C2C(=O)c2ccccc23)cc(OC)c1OC (centres undefined)	.	.	/	89
COc1ccc(C(=O)C(CO)Oc2ccccc2OC)cc1OC (centres undefined)	.	.	73	.
Cn1nnnc1SCc1nnc(-c2ccc(Cl)cc2)o1	.	.	63	.
Oc1ccc(-c2csc(-c3ccccc3)n2)cc1O	.	.	51	.
SMILES	cytoskel mod	HUVEC tox TNFa	E-sel TNF inh	VCAM1 TNFa inh
CCCCCCCCn1c2c(c(=N)c3ccccc31)CCC2	/	/	.	/
COc1cc(S(=O)(=O)NCCN2CCOCC2)c(OC)cc1Cl	.	.	.	.
Cc1ccc(O)c(NC(=S)NC(=O)c2ccc(-c3ccc(Cl)cc3)o2)c1	.	.	55	.
COC(=O)c1nnn(-c2ccccc2)c1N	.	/	.	.
O=C(CSc1nnc(-c2cccs2)n1-c1ccccc1)N1CCCC1	.	88	.	.
COc1ccc(CC(=O)Nc2ccc(-c3noc(-c4cccc(OC)c4)n3)cc2)cc1	.	.	.	39
Cc1ccc(N2CC(C(=O)Nc3ccc(N(C)C)cc3)CC2=O)cc1C (centres undefined)	.	.	.	.
CCN1CCC2(CC1)C(C#N)=C(N)Oc1c2sc2nc(C)cc(C)c12	.	.	.	84
Nc1nnnn1/N=C/C=C/c1ccccc1	/	/	.	/
OCCCCNc1cccc2ccccc12	.	.	/	43
CC1CCN(C(=O)/C(=C/c2ccccc2Cl)c2ccccc2)CC1	.	.	.	.
O=C1OC(c2ccc(Cl)cc2)/C(=C(/O)c2ccccc2)C1=O (centres undefined)	.	.	.	.
Cc1nc2ncnn2c(C)c1Cc1cccc(C(F)(F)F)c1	/	/	.	/
COc1ccc(C2C(C#N)=C(C)NC3=C2C(=O)c2ccccc23)cc1 (centres undefined)	.	.	/	.
CC(=O)Nc1ccc(S(=O)(=O)Nc2nc(C)cc(-n3nc(C)cc3C)n2)cc1	/	/	.	/
Cc1cc(N2CCC(C)CC2)nc(-n2nc(C)cc2C)n1	40	.	.	.
CCOc1ccc(-n2nc(C(=O)NCCOC)c3ccccc3c2=O)cc1	/	/	.	/

High-throughput results from PubChem BioAssay.
